# Compounds with a hit are over-represented: about 1.5% of the library has one in this group of screens.
# MCL1-BIM inh: inhibitors of MCL1 binding to BIM-BH3, primary screen, biochemical, fluorescence polarization; Induced myeloid leukemia cell differentiation protein Mcl-1 (Homo sapiens), Q07820; GST-MCL1 / FITC-Bim-BH3 fluorescence polarization; inhibition, % at 10.9 µM; actives 0.68% (n = 320,000); AID 2057, 2009;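 active = inhibition above the mean inhibition of all tested compounds plus 3 SD, set per campaign, cut at about 40% in these data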;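 note: 0% = DMSO wells and 100% = unlabeled Bim-BH3 peptide control; higher means more loss of mP so more displacement of Bim peptide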
# E coli Lon inh: inhibitors of E. coli Lon protease, primary screen, biochemical, fluorescence polarization; purified E. coli Lon protease; AID 602123, 2011; actives 0.42% (n = 360,000); inhibition, % at 7.94 µM; in the data active = inhibition above about 13%, passing the limit was not always enough;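 note: 0% = enzyme with probe and DMSO and 100% = no enzyme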
# BCLXL inh: inhibitors of human Bcl-xL, primary screen, biochemical, fluorescence polarization, HTS. Bcl-2-like protein 1 (Homo sapiens), Q07817. GST-Bcl-xL / FITC-Bim BH3 peptide fluorescence polarization. inhibition, % at 10.9 µM. actives 0.7% (n = 320,000). AID 2129, 2009;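 active = inhibition above the mean of all tested compounds plus 3 SD, cutoff set per campaign, cut at about 30% in these data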;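 note: 0% = DMSO wells and 100% = unlabeled Bim-BH3 peptide competitor; inhibitors lower millipolarization by displacing the labeled peptide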
# Target sequence (Q07817 whole entry, looked up): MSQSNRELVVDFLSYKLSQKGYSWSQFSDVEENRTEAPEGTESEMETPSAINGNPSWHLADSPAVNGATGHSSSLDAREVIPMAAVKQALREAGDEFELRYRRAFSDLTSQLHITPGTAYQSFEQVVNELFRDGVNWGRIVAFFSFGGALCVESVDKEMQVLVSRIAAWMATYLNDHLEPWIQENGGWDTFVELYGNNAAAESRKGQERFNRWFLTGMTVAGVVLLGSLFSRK
# GLD-1 RNA inh: GLD-1/TGE RNA complex disruptors, primary screen, biochemical, fluorescence polarization. actives 0.44% (n = 320,000). inhibition, % at 5.96 µM. purified GLD-1 + fluorescein TGE RNA. Female germline-specific tumor suppressor gld-1 (Caenorhabditis elegans), Q17339;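 active = percent inhibition above a per-plate cutoff, the plate mean of test compounds plus 3 SD, cut at about 30% in these data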;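 note: 0% = DMSO wells with GLD-1 and probe and 100% = wells lacking GLD-1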
# EBV gp42 block: Epstein-Barr virus gp42 inhibitors, primary screen, biochemical, uHTS, fluorescence polarization; Fluorescence polarization binding assay, mP read-out; Glycoprotein 42 (Epstein-Barr virus (strain AG876)), Q1HVG2; inhibition, % (tested at 21.74 µM); actives 0.42% (n = 220,000); in the data active = inhibition above about 50%
# MEX-5 binding: MEX-5 zinc finger RNA-binding disruptors – biochemical, C. elegans, fluorescence polarization, MLPCN library, primary screen | MEX-5/FITC-TCR2 RNA binding; stronger effect = lower value | activity score (negative = inhibition of binding), % at 10 µM | actives 0.38% (n = 300,000) | AID 1832, 2009;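 active = inhibition past about -25% in most replicates, and total fluorescence under double the plate's negative control median, limit read from the data; inconclusive = replicates evenly split on the limit, or fluorescence at least double controls; inactive = too little inhibition in most replicates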;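 note: 0% = DMSO and -100% = 5 µM competing unlabeled TCR2 RNA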
# Numbers without * were called inactive; ? = inconclusive; · = no result shown.
SMILES,MCL1-BIM inh,E coli Lon inh,BCLXL inh,GLD-1 RNA inh,EBV gp42 block,MEX-5 binding
CCCc1cc(C(=O)Cc2ccc(C(=O)OCC)o2)c(O)cc1O,-25,-4,-12,4,-9,-2
CCOC(=O)C1=C(C)N=c2s/c(=C\c3cccn3C)c(=O)n2C1c1cccc(OC)c1OC (stereo not given),-17,-42,-12,-20,47,-40*
Cc1cccc(Cn2c(C(C)(C)C)cc3cccnc32)c1,5,-12,5,-3,-2,0
CC(NC(=O)c1cc2ccccc2o1)c1ccccc1 (stereo not given),-5,2,2,1,-11,-4
O=C(c1ccccc1)c1ccc2c(c1)OCCCO2,9,4,3,3,68*,0
O=C1CCCC2=C1C(c1cccs1)Nc1ccc3ncccc3c12 (stereo not given),13,-12,5,4,-11,-1
COc1cc(C2c3sc(=O)[nH]c3SC3C(=O)N(c4ccc(Br)cc4)C(=O)C32)ccc1O (stereo not given),14,-6,16,12,-12,-1
CC(C)C(NC(=O)/C(=C/c1ccco1)NC(=O)c1ccc(Br)o1)C(=O)O (stereo not given),45*,1,35*,16,·,-4
CCN(CC)CCCNC(=O)C1CCC(CNS(=O)(=O)c2ccc(Cl)cc2)CC1 (stereo not given),5,-4,2,-6,·,-1
CN1CCN(c2nc(-c3ccccc3)nc(-c3ccccc3)c2C#N)CC1,0,-2,2,8,2,-26*
O=C(c1ccco1)[C@@H]1[C@@H]2C(=O)N(c3ccc(F)cc3)C(=O)[C@@H]2C2c3ccccc3C=CN21 (stereo not given in full),82*,·,78*,69*,54*,-13
O=C(/C=C/c1ccc(O)c(O)c1)OCCc1ccccc1,33,0,18,6,·,-1
Cc1cccc(S(=O)(=O)NCC2CCCO2)c1 (stereo not given),-2,-9,4,2,-8,-1
O=C(c1ccccc1NS(=O)(=O)c1ccccc1)N1CCCCCC1,-4,-9,0,1,·,3
CSC1=N/C(=C\c2ccccc2F)C(=O)S1,7,7,5,-4,99*,2
CCn1nc(C)c(C2C(C#N)=C(N)OC3=C2C(=O)CCC3)c1C (stereo not given),-1,0,11,4,-11,-2
CCS(=O)(=O)C1=NSC2=NC(=O)/C(=C\c3ccc(OS(=O)(=O)c4ccccc4)c(OC)c3)C(=N)N21,-6,-31,1,-9,·,-3
Cc1ccccc1NC(=S)NCc1ccc2[nH]c3c(c2c1)CCCC3,10,-1,6,7,0,3
COc1ccc(C(C)=O)c2c(O)cccc12,-9,1,0,7,7,-2
COc1ccc(CNC(=O)Nc2cccc(Cl)c2)cc1,·,-7,·,·,·,·
COc1ccc(/C=C2/N=C(c3cccs3)OC2=O)cc1OC(C)C,-6,-3,-2,-3,107*,-53*
Cc1nn(-c2ccccc2)c(N2CCCC2)c1/C=C1\N=C(c2ccc(F)cc2)OC1=O,-17,-5,1,-5,82*,?
COc1ccc(C(=O)NC(=S)Nc2cccnc2)cc1Cl,15,15,12,52*,·,-2
CCN(CC)c1ccc(/C=N/NC(=O)c2cccc(S(=O)(=O)Nc3ccccc3OC)c2)c(O)c1,-19,-53,-10,-31,-87,-31*
N#Cc1ccc[n+](CC(=O)c2ccc(Cl)cc2)c1,40,-2,33*,16,·,-4
O=C(Cc1cccs1)Nc1nnc(CCc2ccccc2)s1,5,-6,0,4,-13,0
COc1ccccc1NC(=S)NNC(=O)c1cc(C)n(C)n1,4,-4,0,3,-20,-26*
CCOC(=O)c1ccc(N2C(=O)C3C(C2=O)C(C(=O)c2ccc(Cl)cc2)N2CCCC32)cc1 (stereo not given),36,-17,58*,21,94*,-6

# Source: PubChem
